Bioassay records: PubChem, National Center for Advancing Translational Sciences (NCATS)
Hits are enriched below; roughly 7.5% of the tested compounds scored in any of these assays.
SMN2 splice enh – enhancers of SMN2 splice variant expression | HEK293 SMN2-luciferase splicing reporter, luminescence, 30-36 h | Potency, µM (doses to about 46.1 µM), inactives show at the highest dose activity change, positive = activation, actives largely listed as activators | 2.8% of 210,000 active; note: % of control where 0% means no effect; nearly all actives have a fitted effect of over 55% in size
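HEK293 cells carry an SMN2 minigene-luciferase reporter in which exon 7 inclusion puts luciferase in frame. Cells were seeded at 2000 cells/well, attached for 10-12 hours, then exposed to compounds for 30-36 hours at 37C before ONE-Glo luminescence.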
FLuc counter – firefly luciferase modulation, counter-screen for miR-21 project; 6.9% of 360,000 active; purified FLuc, Km substrates, luminescence inhibition; Potency, µM (series often up to 57.5 µM), for the others: at the highest dose activity change, negative = inhibition, usual class: inhibitors; AID 588342;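 note: plate controls were vehicle for no effect and reference inhibitor for full effect; nearly all actives have a fitted effect of over 55% in size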
Target sequence (P08659 whole entry, looked up): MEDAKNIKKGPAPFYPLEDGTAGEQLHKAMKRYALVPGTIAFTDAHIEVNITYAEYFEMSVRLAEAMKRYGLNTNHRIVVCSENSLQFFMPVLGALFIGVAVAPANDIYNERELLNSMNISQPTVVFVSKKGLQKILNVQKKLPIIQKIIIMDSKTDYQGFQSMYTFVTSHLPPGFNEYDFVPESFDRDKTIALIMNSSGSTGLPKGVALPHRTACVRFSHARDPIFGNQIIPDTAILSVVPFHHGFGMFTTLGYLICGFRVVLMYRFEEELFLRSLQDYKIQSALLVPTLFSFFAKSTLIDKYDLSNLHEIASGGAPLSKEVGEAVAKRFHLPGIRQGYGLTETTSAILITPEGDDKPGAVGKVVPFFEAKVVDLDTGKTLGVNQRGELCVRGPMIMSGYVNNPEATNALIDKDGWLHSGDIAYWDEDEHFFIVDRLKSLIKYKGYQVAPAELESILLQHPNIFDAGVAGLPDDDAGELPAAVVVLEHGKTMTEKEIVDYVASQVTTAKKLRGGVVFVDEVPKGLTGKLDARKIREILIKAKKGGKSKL
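Purified P. pyralis luciferase, 10 nM final, with Km-level 10 uM D-luciferin and 10 uM ATP in 50 mM Tris acetate pH 7.5, 10 mM Mg acetate, 0.01% Tween-20, 0.05% BSA; 6-point qHTS titration about 60 µM downward; luminescence read.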
Rab9 promoter act – Rab9 promoter activation; Huh7 Rab9 promoter-luciferase reporter, luminescence, 24 h; Potency, µM (titrated, usually from 9.22 µM), for the others: at the highest dose activation, negative = inhibition, usual class: activators; 2.8% of 320,000 active; note: % of control where 0% means no effect; nearly all actives have a fitted effect of over 60% in size
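Luminescence from Amplite-detected luciferase (10 minutes, ambient) reports Rab9 promoter activation. Before that, stable Rab9-luciferase Huh7 cells (1500/well, reduced-serum OP-MEM I plus 10% FBS) were exposed to compound for 24 hours at 37C.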
ELG1 genotox – genotoxicity induction in ELG1-luciferase HEK293T cells; 1.3% of 330,000 active; HEK293T ELG1-luciferase reporter, luminescence, 16 h; Potency, µM (titrated, usually from 46 µM), for the others: at the highest dose activity change, positive = activation, most hits filed as activators; note: % of control where 0% means no effect; nearly all actives have a fitted effect of over 60% in size
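Genotoxicity was scored as increased ELG1-luciferase reporter signal, measured by ONE-Glo luminescence (30 min, room temperature). Compound or vehicle exposure of the HEK293T reporter cells lasted 16 hr at 37°C.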
NPC1 prom act – NPC1 promoter activation. Huh7 NPC1 promoter luciferase reporter, 24 h. Potency, µM (highest dose often 9.22 µM), for inactives: top-dose activation, most hits filed as activators. 2.4% of 320,000 active; note: % of control where 0% means no effect; nearly all actives have a fitted effect of over 60% in size
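Stably transfected Huh7 (NPC1 promoter→luciferase), 1500 cells/well in Opti-MEM + 10% FBS, 2 h settle, then compound 24 h at 37 °C. Luminescence after 10 min with Amplite reagent.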
Numbers without * were called inactive; ? = inconclusive; · = not tested or not shown; [ ] = another dose, or the depositor's remark. Calls come from the whole dose curve; as a rule, active = well fitted curve in the direction sought with a large enough effect; inconclusive = small, poorly fitted or top-dose-only effect, or another doubt; inactive = no such curve, though single readings can be large; an effect the other way counts as inactive or inconclusive. Potency is the fitted concentration of half-maximal effect.

SMILES	SMN2 splice enh	FLuc counter	Rab9 promoter act	ELG1 genotox	NPC1 prom act
COc1ccc(C(C(=O)NC2CCCCC2)N(Cc2cccnc2)C(=O)c2snc(C(N)=O)c2N)cc1 (stereo unspecified)	·	2%	0%	-3%	-3%
Cc1ccc(C)c(N2CCN(C(=O)Cn3c(-c4cccs4)cc4ccccc43)CC2)c1	·	-7%	·	·	·
O=C(CSc1nnc(NC(=O)c2ccccc2F)s1)NCC1CCCO1 (stereo unspecified)	·	12µM*	?	?	?
COC(=O)N/N=C(C)\C=C\c1ccco1	4%[1.84 µM]	-2%	0%	7%	-3%
CCCSc1nnc(NC(=O)c2ccco2)s1	11µM*	?	?	?	29%
O=C(CNC(=O)c1ccccc1F)N/N=C/c1ccc2c(c1)OCO2	·	17µM*	?	?	?
COc1c(C)cccc1C(=O)Nc1ccc(N2CCN(S(C)(=O)=O)CC2)cc1	?	15µM*	3.2µM*	?	4µM*
O=C(COC(=O)CCCNC(=O)c1ccc(Cl)cc1)Nc1ccc(Br)cc1	0%	3.4µM*	0%	2%	-1%
Cc1ccc(CN2CCN(/N=C/c3sccc3C)CC2)c(C)c1	-17%	3%	-13%	-3%	-3%
Cc1cc(C)nc(Nc2nc(=O)c3ccccc3s2)n1	?	17µM*	?	18µM*	?
Cc1cc(C)c(C(=O)CSc2nnc(C)s2)c(C)c1	-14%	-1%	0%[1.84 µM]	-5%	-4%
Cc1ccc(Cl)cc1NC(=O)CCCn1c(=O)c2cccn2c2ccccc21	·	12µM*	·	·	·
CC(=O)c1cccc(Nc2nc(-c3cccc([N+](=O)[O-])c3)cs2)c1	11µM*	-4%	21%	1.5µM*	5%
N#Cc1c(/N=C/N2CCOCC2)sc2c1CCCCC2	11µM*	5.4µM*	2.5µM*	5.8µM*	4µM*
Cc1cccc(-c2noc(CCC(=O)NCc3ccco3)n2)c1	3%	-4%	-1%	5%	0%
O=C(Nc1ccc2c(c1)OCO2)c1cnn2cccnc12	11µM*	9.5µM*	1.6µM*	4.1µM*	2.2µM*
CCCc1nc(SC)ncc1C(=O)N1CCN(c2ccc(Cl)cc2)CC1	·	0%	·	·	·
O=C(O)C1CC[C@@](C(=O)O)(c2ccccc2)c2ccccc21 (stereo partly specified)	3%	·	·	·	·
O=C(Nc1ccccc1)c1cn(-c2ccccc2)nc1-c1ccccc1	·	-2%	·	·	·
CC(C(=O)N1CCCCC1)n1sc2ccccc2c1=O (stereo unspecified)	?	24µM*	?	?	?
CN(C1CCCCC1)S(=O)(=O)c1ccc(SCC(=O)C(C)(C)C)nc1	·	·	·	-1%	·
O=C(c1ccccc1)c1cnc(Nc2ccc(Cl)c(Cl)c2)s1	-24%	1%	4%	13%	-2%
Cc1c(/C=N/NC(=O)c2cccnc2)c2ccccn2c1C(=O)c1ccc(F)cc1	-24%	15µM*	-3%	-11%	-2%
CN(CC(=O)Nc1ccc(Cl)c(Cl)c1)C(=O)c1cccc2cccnc12	·	3%	4%	0%	-5%
CCOc1ccc2nc(/N=C/c3nc(-c4ccc(Br)cc4)oc3O)sc2c1	17%	-7%	17%	2%	9%
SMILES	SMN2 splice enh	FLuc counter	Rab9 promoter act	ELG1 genotox	NPC1 prom act
CC1Oc2ccccc2C=C1/C=C1/SC(N2CCOCC2)=NC1=O (stereo unspecified)	21%	21µM*	?	12%	20%
Cc1cccc(C(=O)O/N=C(\N)c2cccc([N+](=O)[O-])c2)c1	16%	1.3µM*	18%	?	?
Cc1nn(-c2ccccc2)c2sc(C(=O)N3CCc4ccccc4C3)cc12	-24%	-8%	-2%	-1%	-5%
CCOCCCNC(=O)c1cc2c(s1)-c1ccccc1SC2	·	17µM*	5%	2%	1%
Cc1ccc2cc3c(nc2c1)N(Cc1ccco1)CC3	-17%	19µM*	1%	?	6%
Cn1c(C(=O)NCCN2CCOCC2)cc2sccc21	-18%	3%	15%	1%	2%
COc1cc(Cl)c(C)cc1NC(=O)Cn1ncc2c(=O)oc3ccccc3c21	11%	4%	·	·	·
Cc1c(NC(=S)NC(=O)c2cccc(Br)c2)c(=O)n(-c2ccccc2)n1C	·	-1%	3%	-2%	-2%
N#Cc1c(N2C(=O)c3ccc(C(=O)O)cc3C2=O)sc2c1CCCC2	·	?	0%	0%	0%
COC(=O)c1nn(-c2ccc(-c3ccccc3)cc2)cc1O	?	0.34µM*	?	13%	?
CCOC(=O)c1ccc(NC(=O)c2cn(-c3ccccc3)nc2-c2ccc(OC)c(OC)c2)cc1	10%	-1%	·	·	·
O=C(/C=C/c1c(F)cccc1Cl)c1ccc(O)cc1	·	11µM*	0%	4%	0%
Fc1ccc2nc3[nH]c4ccccc4c3nc2c1	16µM*	1.9µM*	3.2µM*	?	3.2µM*
O=C(Cn1nnc2ccccc21)Nc1ccc([N+](=O)[O-])cc1	·	1%	-1%	2%	-2%
CCOC(=O)c1c(-c2ccc(OC)c(OC)c2)csc1NC(=O)c1ccc(C)cc1	-6%	0%	·	·	·
CCc1cccc(OCC(=O)Nc2cc(S(=O)(=O)N3CCOCC3)ccc2N2CCCC2)c1	·	1%	-8%	-9%	0%
CCCC1=Nc2cc(C(=O)N3CCC(C(=O)OCC)CC3)ccc2Sc2ccccc21	-1%	1%	-2%	-7%	-2%
Cc1c(CC(=O)N[C@H](C(=O)O)C(C)C)c(=O)oc2cc3c(cc12)CCC(C)(C)O3	·	11µM*	1.8µM*	?	2.8µM*
Cc1nc(N)sc1C(=O)N/N=C/c1ccc([N+](=O)[O-])cc1	·	-1%	0%	12%	?
CCOC(=O)c1ccc(NC(=O)c2cn(-c3ccccc3)nc2-c2ccc(Br)cc2)cc1	-5%	4%	·	·	·
CCOC(=O)CCNC(C(=O)OCC)c1ccccc1 (stereo unspecified)	·	0%	0%	-1%	1%
O=C(CCn1c(=O)oc2ccccc21)Nc1ccc2c(c1)OCCO2	·	19µM*	?	?	?
Cc1cc(Nc2ccc(Br)cc2)nc(C)n1	·	21µM*	·	·	·
